Most compounds without a hit are left out; they make up all but 2.6% or so of the library.
p53 reactivation: restores transcriptional activity of mutant p53; AID 504706; H1299 p53-A138V BP100-luciferase reporter, luminescence, 24 h; Potency, µM (highest dose often 92.2 µM), for the others: at the top dose activity change, positive = activation, usual class: activators; 320,000 tested, 0.063% active; active means well fitted activation curve with a large enough effect; inconclusive means small, poorly fitted or top-dose-only effect; inactive means no such curve, though single readings can be large or run the other way; further: potency means the concentration at half of the fitted maximal effect; % of control where 0% means no effect; nearly all actives have a fitted effect of over 45% in size
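p53-null H1299 cells stably carrying temperature-sensitive p53-A138V and a BP100-luciferase reporter were pinned with compounds (4-point, 1:5 series) and held 24 hrs at 37 deg C. Luminescence was read 10 min after detection reagent.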
ClpP mod: qHTS Assay for Activators of ClpP; 340,000 tested, 1.9% active; Potency, µM (top dose mostly 57.5 µM), without a hit: at the top dose activity change, negative = active; purified B. subtilis ClpP, FRET peptide cleavage, 20 min; ATP-dependent Clp protease proteolytic subunit (Bacillus subtilis (strain 168)), P80244; AID 651965, 2013; active means well fitted falling curve with a large enough effect; inconclusive means small, poorly fitted or top-dose-only effect; inactive means no such curve, though single readings can be large or run the other way; further: potency means the concentration at half of the fitted maximal effect; the source files actives as falling curves though it sought activators and does not explain the sign; nearly all actives have a fitted effect of over 65% in size
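FRET quenching reversal measured ClpP activation: 10 microg/mL B. subtilis ClpP at pH 8 with the FRET-FV decapeptide, read at 430 nm after 320 nm excitation. The 20-min minus 0-min signal was scaled between DMSO/no-enzyme wells and ADEP (5.8 microM final).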
TRPV1 ag: activates the human vanilloid receptor TRPV1; Q8NER1; TRPV1-expressing cells, Fluo-8 calcium influx, agonist mode; activation, % at 8.33 µM; 320,000 tested, 0.19% active; in the data active means activation above about 80%; inconclusive means between about 30% and that limit; further: 0% is about no effect
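TRPV1-expressing cells were cultured overnight at 35.5C and loaded with Fluo-8 calcium dye for 40 to 90 min at room temperature. After a 10 s baseline, compound was added and calcium influx was read kinetically for 3 min (ex 480/em 520 nm).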
KCNH2 3.1 block: KCNH2 3.1 (human) potassium channel inhibition; U2OS KCNH2 3.1, thallium flux FluxOr; hits give low values; AID 720553; activity change, % (tested at about 1.8 µM); 340,000 tested, 0.95% active;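 active means maximum activity change below -70%; inconclusive means maximum activity change from -70% to -50%; inactive means maximum activity change above -50%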;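 further: thallium influx rate constant from kinetic fluorescence after stimulation buffer; on the % scale 0 is the no-effect control and ±100 the full control effect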
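Channel expression came from 3.1 mutant virus (1.77 x 10^8 /mL) applied to suspended U2OS cells for 4 h. Flux was tracked with FluxOr dye plus Red40 quencher, and kinetic rate constants normalized to controls.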
hERG WT inh: blocks the wildtype human KCNH2 potassium channel; Q12809; U2OS, BacMam KCNH2, thallium flux FluxOr; hits give low values; activity change, % at 1.84 µM; 340,000 tested, 0.37% active;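 active means maximum activity change below -70%; inconclusive means maximum activity change between -70% and -50%; inactive means maximum activity change above -50%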; further: on the % scale 0 is the no-effect control and ±100 the full control effect
Target sequence (Q12809 whole entry, looked up): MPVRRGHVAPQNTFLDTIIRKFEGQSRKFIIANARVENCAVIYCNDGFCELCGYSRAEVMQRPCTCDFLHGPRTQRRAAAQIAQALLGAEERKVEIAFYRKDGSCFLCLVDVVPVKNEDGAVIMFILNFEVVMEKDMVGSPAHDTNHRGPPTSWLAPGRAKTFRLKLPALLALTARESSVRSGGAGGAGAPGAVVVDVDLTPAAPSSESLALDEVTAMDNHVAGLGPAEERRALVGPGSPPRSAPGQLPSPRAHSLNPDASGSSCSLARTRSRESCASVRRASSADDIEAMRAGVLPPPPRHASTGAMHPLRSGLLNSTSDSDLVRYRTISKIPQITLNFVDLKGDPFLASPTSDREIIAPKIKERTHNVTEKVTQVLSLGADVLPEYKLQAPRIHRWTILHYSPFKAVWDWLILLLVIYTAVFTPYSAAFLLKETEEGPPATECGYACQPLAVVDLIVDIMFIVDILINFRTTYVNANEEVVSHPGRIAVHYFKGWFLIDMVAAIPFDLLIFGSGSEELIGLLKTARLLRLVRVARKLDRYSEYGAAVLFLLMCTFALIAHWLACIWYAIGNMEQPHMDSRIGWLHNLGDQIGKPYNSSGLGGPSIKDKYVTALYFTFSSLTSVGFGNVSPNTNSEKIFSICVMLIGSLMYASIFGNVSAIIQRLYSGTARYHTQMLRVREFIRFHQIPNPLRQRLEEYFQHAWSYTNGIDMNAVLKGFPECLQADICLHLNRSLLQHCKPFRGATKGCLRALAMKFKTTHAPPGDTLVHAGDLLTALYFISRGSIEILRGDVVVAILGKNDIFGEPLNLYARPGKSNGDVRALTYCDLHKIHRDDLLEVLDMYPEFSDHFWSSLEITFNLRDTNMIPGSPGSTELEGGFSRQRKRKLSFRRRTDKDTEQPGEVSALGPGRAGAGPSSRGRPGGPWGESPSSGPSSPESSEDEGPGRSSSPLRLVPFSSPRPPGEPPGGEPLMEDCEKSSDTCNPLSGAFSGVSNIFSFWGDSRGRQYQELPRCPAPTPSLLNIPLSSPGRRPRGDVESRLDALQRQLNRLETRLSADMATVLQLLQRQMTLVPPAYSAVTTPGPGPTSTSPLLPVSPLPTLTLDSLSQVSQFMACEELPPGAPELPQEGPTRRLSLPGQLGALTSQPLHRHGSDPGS
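U2OS cells were transduced with wild-type KCNH2 virus (2.03 x 10^8 / mL) for 4 h at room temperature, then cultured overnight at 37 C. Thallium flux was read with FluxOr dye. Rate constants were normalized to DMSO controls.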
TRPV1 PAM: human TRPV1 potentiation. Q8NER1. TRPV1-expressing cells, Fluo-8 calcium influx, capsaicin EC20 potentiation. potentiation, % at 8.33 µM. 320,000 tested, 0.02% active. AID 540277; in the data active means potentiation above about 80%; inconclusive means between about 30% and that limit; further: 0% is about no effect
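Fluo-8 calcium influx in TRPV1-expressing cells, kinetic read (ex 480/em 520 nm). Compound added and read 3 min for agonist activity, followed by capsaicin at EC20 final and 2 min further read for enhancement.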
An asterisk follows results filed as active; ? = inconclusive; · = no result shown.

SMILES | p53 reactivation | ClpP mod | TRPV1 ag | KCNH2 3.1 block | hERG WT inh | TRPV1 PAM
COc1cccc(Nc2nc3cc(C)ccc3cc2C)c1 | · | -20% | · | 23 | 19 | ·
O=Cc1ccnc2ccccc12 | · | -2% | · | · | · | ·
COc1ccc(N2CCN(C(=O)CN3C(=O)NC(C)(c4ccc5ccccc5c4)C3=O)CC2)cc1 (stereo not drawn) | -5% | 28µM* | -1 | -4 | 1 | 7
Cc1cccn2c(=O)cc(CSc3nnc(NC(=O)C(C)C)s3)nc12 | · | -5% | · | · | · | ·
C=C1CC2C=C(NC(C)=O)CC(C1)C2 (stereo not drawn) | 3% | 1% | 0 | -83* | -7 | -4
Cc1cc(Cl)ccc1Oc1ncnc2oc(-c3ccccc3)cc12 | 6% | 25µM* | 5 | -9 | 4 | -2
COc1ccc(OCc2ccc(-c3nc(C#N)c(N4CCN(c5cccc(Cl)c5)CC4)o3)o2)cc1 | · | 3.5µM* | · | · | · | ·
O=C1C(c2ccc(F)cc2)N(CCc2ccccc2)C(=O)CN1C1CCCCC1 (stereo not drawn) | · | 2% | · | · | · | ·
CCOc1ccc(C(C)NC(=S)NCc2ccc(F)cc2)cc1 (stereo not drawn) | -9% | 0% | 86* | 18 | 7 | -9
COc1cccc(OC)c1OCCNC(C)(C)C | 3% | 32µM* | -6 | -7 | -11 | -2
O=C(c1ccc([N+](=O)[O-])cc1)N(Cc1ccc(Br)cc1)N1C(=O)CCCC1=O | 2% | 0% | -1 | ? | -84* | -7
CCOc1ccccc1CNC(=O)c1cc2occc2n1C | 0% | -2% | ? | 0 | 1 | 5
CN(C(=O)CSC1=Nc2ccccc2C2=NC(c3ccccc3)C(=O)N12)C1CCCCC1 (stereo not drawn) | 6% | 25µM* | 2 | -11 | 3 | -26
Cc1ccc(S(=O)(=O)c2c(N)n(NC(=O)c3ccco3)c3nc4ccccc4nc23)cc1 | -4% | 8.9µM* | -3 | 15 | -2 | 4
Cc1ccc(C)c(NC(=O)c2cc(-c3ccccc3O)n[nH]2)c1 | 5% | · | 3 | -81* | -6 | 7
O=C(NCC1CCCO1)c1cccc(S(=O)(=O)N(Cc2ccccc2)c2ccccc2)c1 (stereo not drawn) | 4% | 3% | ? | -3 | -1 | -29
CCN(c1ccccc1)S(=O)(=O)c1nnc(NC(=O)COc2cccc(C)c2)s1 | · | 1% | · | · | · | ·
O=C(NCCc1ccc2c(c1)OCO2)Oc1ccccc1 | · | 1% | · | · | · | ·
COc1ccc(-c2csc(C(NC(C)=O)c3ccccc3)n2)cn1 (stereo not drawn) | · | 1% | · | · | · | ·
O=C(COC(=O)c1ccccc1F)NNC(=O)c1ccccc1 | 2% | -1% | -2 | 11 | -7 | 5
Cc1ccc(NC(=O)Cn2c(=O)n(CCC(=O)NCc3ccccc3Cl)c(=O)c3ccccc32)cc1 | · | -3% | · | · | · | ·
CN(C)c1ccc(-c2nnc(-c3cccs3)o2)cc1 | ? | 4% | ? | 0 | 12 | 0
Cc1cc(C)nc(SCc2nc3nc(C)cc(C)n3c2Br)n1 | -4% | 28µM* | 2 | 11 | 4 | -2
O=c1c2c(nc3cc(-c4cccc(Cl)c4)[nH]n13)CCC2 | ? | 28µM* | 4 | -11 | -5 | -14
CCOc1cc2c(cc1O)C(=NOC)CC1C2CCC2(C)C(O)CCC12 (stereo not drawn) | · | 1% | · | -1 | 9 | ·
SMILES | p53 reactivation | ClpP mod | TRPV1 ag | KCNH2 3.1 block | hERG WT inh | TRPV1 PAM
O=C(COC(=O)Cn1cc(C(F)(F)F)ccc1=O)Nc1ccccc1 | 15% | 2% | 3 | 15 | -10 | 10
CCc1cccc(CC)c1NS(=O)(=O)c1ccc2c(c1)CCN2C(=O)C1CC1 | · | 1% | · | · | · | ·
COc1ccccc1NC(=O)C1=C(C)Nc2nc(SCc3ccccc3)nn2C1c1cccnc1 (stereo not drawn) | · | -5% | · | · | · | ·
CCn1nc(CC(C)C)cc1C(=O)N1CCCC(Nc2ccc(F)cc2)C1 (stereo not drawn) | 1% | 1% | ? | -4 | -1 | -27
CN1C(=O)C2(OCC(C)([N+](=O)[O-])CO2)c2ccccc21 (stereo not drawn) | 3% | · | 0 | -29 | -8 | -1
CC1(C)CC(=O)C([N+](=O)[O-])=C(NCCCC(=O)O)C1 | -7% | 14µM* | -1 | 12 | 4 | -9
CCOC(=O)Cc1c(C)nc2c(-c3ccc(OC)c(OC)c3)c(C)nn2c1C | · | 1% | · | · | · | ·
O=C(CN1CCCCC1)N/N=C/c1ccccc1OCc1ccccc1 | 25% | -2% | 1 | -81* | 2 | -1
Cc1ccc(C(=O)NCCn2c(N)c(C#N)c3nc4ccccc4nc32)cc1 | 0% | 22µM* | 1 | 8 | -3 | 8
CC1=CC2=NC(=O)CC(C)(C(=O)N(CC(=O)NC(C)(C)C)C3CCCC3)N2C=C1 (stereo not drawn) | 1% | 32µM* | -3 | -13 | 1 | 6
COc1ccccc1NC(=O)CN1CCN(CC(=O)Nc2ccc3c(c2)OCO3)CC1 | -7% | -1% | -1 | -40 | -26 | -4
O=C(NCCc1ccccc1)c1c[nH]c2ccc(S(=O)(=O)Nc3ccccc3F)cc2c1=O | · | -7% | · | · | · | ·
Cc1ccc(S(=O)(=O)N(CC(=O)N/N=C/c2cccc(C)c2)c2cccc3cccnc23)cc1 | · | 25µM* | 1 | -11 | -1 | 2
NC(=O)c1ccc(NC(=O)CSc2nnc(C3CCCCC3)n2N)cc1 | 0% | 2% | -4 | -138* | 7 | 10
CCOc1cc2c(C#N)c(N3CCOCC3)nc(N)c2c(N)n1 | 2% | 32µM* | -1 | -1 | 2 | -2
Cc1ccc(CSc2nc3c(c(=O)[nH]2)C(c2ccncc2)C2=C(CCCC2=O)N3)cc1 (stereo not drawn) | -9% | 14µM* | -2 | -6 | 3 | 17
Cc1cc(=O)oc2cc(OC(=O)c3nn(C(C)C)c(=O)c4ccccc34)ccc12 | 4% | -12% | -2 | 21 | 1 | 1
CCN(CC)c1nc2ccccc2n2cnnc12 | -18% | -6% | -2 | 10 | 2 | 2
Cc1cccc(C)c1Nc1c(-c2cccs2)nc2ncccn12 | · | 0% | · | · | · | ·
CCN1CCN(c2oc(-c3ccco3)nc2C#N)CC1 | -2% | -5% | -1 | -9 | 1 | 11
CC(CCN1CCC(n2nccc2NC(=O)c2ccccc2Cl)CC1)c1ccccc1 (stereo not drawn) | -7% | 0% | 1 | -99* | ? | 14
Cc1cc(C)cc(NC(=O)CNS(=O)(=O)c2ccc3nc(C)sc3c2)c1 | · | -4% | · | · | · | ·
COc1cc(/C=N/n2c(-c3ccccc3)n[nH]c2=S)cc(OC)c1O | 10% | · | 2 | 1 | -16 | -1
Cc1cc(C(=O)N2CCN(c3ccc([N+](=O)[O-])cc3)CC2)co1 | -11% | -1% | 14 | ? | 41 | -26

Bioassay records (PubChem BioAssay)
